The results in this text go back to PubChem BioAssay (Tox21).

Values joined by “and” are separate entries in the source; they are usually repeats but may differ in a detail not shown here. Equal entries are not always repeated. Inconclusive results are not listed. Values without a mark were called inactive. Active and inactive are the calls of the source. Calls come from the whole dose curve; as a rule, active = well fitted cell-killing curve with a large enough effect in the repeat runs; inconclusive = weak or mixed curves, or effect the other way; inactive = flat fitted curve, though single readings scatter.
% is set by controls: 0 for no effect and ±100 for the full control effect; potency is the fitted concentration of half-maximal effect.

This experiment in a line: qHTS assay to identify small molecule agonists of the androgen receptor (AR) signaling pathway in the presence of an antagonist - cell viability counter screen (AID 1259379). Note: nearly all actives have a fitted effect of over 25% in size. The settings on record: MDA-kb2 viability, CellTiter-Fluor, 16 h; series mostly up to 92.4 µM; activity change, negative = cytotoxicity: at the top concentration. The text has this:
National Center for Advancing Translational Sciences [NCATS]
NIH Chemical Genomics Center [NCGC]
U.S. Environmental Protection Agency [EPA]
National Institutes of Environmental Health Sciences [NIEHS]
National Toxicology Program [NTP]
U.S. Food and Drug Administration [FDA]
Androgen receptor (AR) is an important member of nuclear receptor family. Its signaling plays a critical role in AR-dependent prostate cancer and other androgen related diseases. Considerable attention has been given in the past decades to develop methods to study and screen for the environmental chemicals that have the potential to interfere with metabolic homeostasis, reproduction, developmental and behavioral functions. Therefore AR binding assay for screening against androgen agonists and antagonists can be used to identify potential endocrine disruptors.
MDA-kb2 cells (from ATCC, deposited by Wilson et al.) are human breast carcinoma cells that were stably transfected with a luciferase reporter gene under control of the MMTV promoter that contains response elements for both androgen receptor (AR) and glucocorticoid receptor (GR). This particular screening for measuring luciferase reporter gene activity using MDA-kb2 cells against Tox21 10K library compounds is a confirmation study on agonist mode screening in the presence of AR-antagonist compound (Nilutamide) at 3.0uM final concentration. The cytotoxicity of the compounds was tested in parallel by measuring the cell viability using CellTiter-Fluor assay system (Promega, Madison, WI) in the same wells.
Tox21 Assay Protocol Summary:
MDA-kb2 cells (cells cultured without CO2) were dispensed at 3,000 cells/well in 4uL of culture medium into white wall/solid-bottom 1536-well plates (Corning Life Sciences, Corning, NY) using a Multidrop Combi (Thermo Fisher Scientific Inc., Waltham, MA) dispenser. The assay plates were incubated at 37C and 0% CO2 for 5hr. One uL of 3.0uM (final concentration) Nilutamide or assay buffer was added using two separate tips of Flying Reagent Dispenser (FRD, Aurora Discovery, San Diego, CA). Then 23nL of compounds dissolved in DMSO at 15 concentrations and positive controls were transferred to the assay plates using a Pintool station (Wako, San Diego, CA). The assay plates were incubated at 37C and 0% CO2 for 16 hr. After 15hr incubation at 37C, 1uL/well CellTiter-Fluor reagent (Promega Corporation) was added to each well of the assay plates using FRD. After 1hr incubation at 37C and 0% CO2, the fluorescence signal was measured using a ViewLux plate reader (PerkinElmer, Shelton, CT).
For `C=C(c1ccc(C(=O)O)cc1)c1cc2c(cc1C)C(C)(C)CCC2(C)C`, the “activity change, negative = cytotoxicity” value is -1.66% [at 42.5 µM].

Consider `C=CC(=C)CCC=C(C)C`, for which the “activity change, negative = cytotoxicity” value is -0.982%.

As to `CO[Si](CCCNCCNCCN)(OC)OC`, the “activity change, negative = cytotoxicity” value was 1.35%.

For `CCCCCCCOC(=O)c1ccccc1C(=O)OCCCCCCC`, the “activity change, negative = cytotoxicity” value was 1.87%.

In the case of `CC1=C(/C=C/C(C)=C/C=C/C(C)=C/C(=O)Nc2ccc(O)cc2)C(C)(C)CCC1`, the Potency was 49.8 µM (active) and 23.7 µM (active).

For `Cn1cccc1`, the “activity change, negative = cytotoxicity” value was 1.28%.

With `COc1cc(C=C2CCC/C(=C\c3ccc(O)c(OC)c3)C2=O)ccc1O`, the Potency is 26.6 µM (active).

For `O=S(=O)(O)c1cc(S(=O)(=O)O)c2ccc3c(S(=O)(=O)O)cc(S(=O)(=O)O)c4ccc1c2c43`, the activity change, negative = cytotoxicity was 1.33% [at 19 µM].

As for `CCCCN(C)C`, the “activity change, negative = cytotoxicity” value was -1.43%.

Regarding `CN(C)CCOC(c1ccccc1)c1ccccc1` (tested in a mixture with another compound), the “activity change, negative = cytotoxicity” value was -5.21%.

On to `CCc1ccc(O)c(C(C)(C)C)c1`, for which the “activity change, negative = cytotoxicity” value is -0.566%.

With `CC1(C)C(=O)N(Br)C(=O)N1Br`, the “activity change, negative = cytotoxicity” value is -0.0741%.

Consider `CCCCCCCC/C=C/CCCOC(C)=O`, for which the “activity change, negative = cytotoxicity” value is 2.6%.

As for `Cc1cc(C)c(C=O)c(C)c1`, the “activity change, negative = cytotoxicity” value is 0.359%.

`CCC(C)c1ccccc1` (stereo not given): the “activity change, negative = cytotoxicity” value is -0.0225%.

On to `C(=C/c1ccccc1)/c1ccccc1`, for which the “activity change, negative = cytotoxicity” value is 1.66%.

Consider `CCOCN(C(=O)CS(=O)(=O)O)c1c(C)cccc1CC`, for which the “activity change, negative = cytotoxicity” value was -0.316%.

Consider `COc1cc(C(=O)NS(=O)(=O)c2ccccc2C)ccc1Cc1cn(C)c2ccc(NC(=O)OC3CCCC3)cc12`, for which the “activity change, negative = cytotoxicity” value was -6.65% [at 42.5 µM].

On to `O=C(Nc1ccc(Cl)cc1)Nc1ccc(Cl)c(C(F)(F)F)c1`, for which the Potency is 11.9 µM (active).

For the compound `OCCC(O)CO` (stereo not given), the “activity change, negative = cytotoxicity” value is -0.974%.

`CC(=O)Oc1ccc(C2(c3ccc(OC(C)=O)cc3)Oc3ccccc3NC2=O)cc1`: the “activity change, negative = cytotoxicity” value was -10.8% [at 42.5 µM].

As for `CCO[Si](C)(C)OCC`, the “activity change, negative = cytotoxicity” value is 6.34%.

Consider `OCCN1CN(CCO)CN(CCO)C1`, for which the “activity change, negative = cytotoxicity” value is -6.45%.

Take `CN(C)CCCN1c2ccccc2CCc2ccccc21`: the Potency is 61.1 µM (active).

Turning to `O=S(=O)(O)CCCN1CCOCC1`, the “activity change, negative = cytotoxicity” value is 1.59%.

As for `C=CC(=O)OCCC#N`, the “activity change, negative = cytotoxicity” value is -10.8%.

With `CC1(C)C(=O)N(CO)C(=O)N1CO`, the “activity change, negative = cytotoxicity” value is -0.285%.

Take `CNCC[C@H](Oc1cccc2ccccc12)c1cccs1`: the Potency was 29.8 µM (active).

For the compound `CCOC(OCC)C(=O)c1ccccc1`, the “activity change, negative = cytotoxicity” value is -2.3%.

Turning to `CC(C)=CCCC(C)CCOC(=O)C(C)C` (stereo not given), the “activity change, negative = cytotoxicity” value is 3.9%.

With `O=C(O)Cc1ccc(OCCNC[C@H](O)c2ccccc2)cc1`, the “activity change, negative = cytotoxicity” value was -1% [at 42.5 µM].

`CCOC(=O)CN`: the “activity change, negative = cytotoxicity” value is 0.704%.

With `CCCOc1sc(C(=O)N2CCC(c3cc(CN)ccc3F)CC2)c(C)c1Br`, the Potency was 56 µM (active).

Take `COC(=O)CC#N`: the “activity change, negative = cytotoxicity” value was 3.04%.

In the case of `C1CC(COCC2CO2)CCC1COCC1CO1` (stereo not given), the “activity change, negative = cytotoxicity” value was -0.614%.

As to `CC(C)N=C(N)/N=C(\N)Nc1ccc(Cl)cc1`, the “activity change, negative = cytotoxicity” value was -8.24% [at 42.5 µM].

Consider `CC(C)OC(=O)c1cc(C(=O)OC(C)C)cc([N+](=O)[O-])c1`, for which the “activity change, negative = cytotoxicity” value was 6.55%.

As for `O=S(O)O`, the activity change, negative = cytotoxicity is 1.09% [at 19 µM].

For `c1cc2c3c(c1)ccc1cccc(c13)C2`, the “activity change, negative = cytotoxicity” value was 2.07%.

With `CCCCCCCOC(=O)c1ccc(O)cc1`, the Potency entry was “inactive”.
